Experimental data reported in article PMC5540273 (PLoS ONE, 2017).

Legend:
Conditions in all cases: concentration: 1 μM, replicates: in singlicate; n = 1
STK36 = tested on: STK36
STK39 = tested on: STK39
SYK = tested on: SYK
SgK110 = tested on: SgK110
TAK1 = tested on: T1, TAK1
T1 construct: gene MAP3K7

TAOK1 = tested on: TAOK1
TAOK2 = tested on: TAOK2
TAOK3 = tested on: TAOK3
TBK1 = tested on: TBK1
TEC = tested on: TEC
TESK1 = tested on: TESK1
TGFBR1 = tested on: TGFBR1
TGFBR2 = tested on: TGFBR2
TIE1 = tested on: TIE1
TIE2 = tested on: T2, TIE2
T2 construct: gene TEK

TLK1 = tested on: TLK1
TLK2 = tested on: TLK2
TNIK = tested on: TNIK
TNK1 = tested on: TNK1
TNK2 = tested on: TNK2
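Also: KINOMEscan kinase panel screen.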

Row | Structure (SMILES) | %Inh (STK36) [%] | %Inh (STK39) [%] | %Inh (SYK) [%] | %Inh (SgK110) [%] | %Inh (TAK1) [%] | %Inh (TAOK1) [%] | %Inh (TAOK2) [%] | %Inh (TAOK3) [%] | %Inh (TBK1) [%] | %Inh (TEC) [%] | %Inh (TESK1) [%] | %Inh (TGFBR1) [%] | %Inh (TGFBR2) [%] | %Inh (TIE1) [%] | %Inh (TIE2) [%] | %Inh (TLK1) [%] | %Inh (TLK2) [%] | %Inh (TNIK) [%] | %Inh (TNK1) [%] | %Inh (TNK2) [%]
1 | Cc1ccc(NC(=O)c2ccnc(N3CCCCC3)c2)cc1-c1ccc(C(=O)NCC2CC2)cc1 [GW775610] | 0 | 15 | 0 | 0 | 0 | 0 | 0 | 0 | 0 | 0 | 1 | 6 | 0 | 0 | 0 | 100 | 0 | 0 | 0 | 0
2 | COc1cc(Nc2ccnc3cc(-c4ccncc4)ccc23)cc(OC)c1OC.Cl [GW494610] | 9 | 11 | 0 | 0 | 0 | 0 | 0 | 0 | 0 | 5 | 73 | 63 | 59 | 19 | 15 | 0 | 0 | 89 | 40 | 28
3 | O=C(Nc1n[nH]c2cc(-c3cccs3)ccc12)C1CC1 [SB-731284] | 0 | 0 | 0 | 0 | 23 | 61 | 0 | 34 | 47 | 0 | 0 | 0 | 0 | 0 | 7 | 0 | 0 | 56 | 0 | 0
4 | Cc1ccc(NC(=O)c2cccc(N3CCCCC3)c2)cc1-c1ccc(C(=O)NCC2CC2)cc1 [GSK1917008] | 0 | 0 | 20 | 0 | 0 | 8 | 0 | 12 | 0 | 0 | 0 | 24 | 9 | 1 | 0 | 4 | 0 | 2 | 6 | 16
5 | COc1cccc2c(-c3ccncc3)c(-c3ccc(F)cc3)nn12 [GW468513] | 54 | 14 | 0 | 0 | 0 | 0 | 0 | 0 | 2 | 4 | 0 | 65 | 47 | 33 | 0 | 0 | 0 | 69 | 0 | 14
6 | Cc1ccc(C)c(NC(=O)Nc2ccc(C)c(-c3ccc(C(=O)Nc4ccncc4)cc3)c2)c1 [GSK1398473] | 2 | 5 | 17 | 20 | 0 | 0 | 0 | 0 | 2 | 5 | 20 | 11 | 0 | 0 | 0 | 0 | 0 | 0 | 7 | 36
7 | COc1cccc(C2=C(Nc3cccc(O)c3)C(=O)NC2=O)c1 [SB-390771] | 0 | 8 | 22 | 18 | 100 | 10 | 36 | 9 | 30 | 7 | 34 | 19 | 0 | 0 | 0 | 29 | 33 | 0 | 0 | 15
8 | CCn1c(-c2nonc2N)nc2c(-c3ccccc3)ncc(OCCCN)c21.O=C(O)C(F)(F)F.O=C(O)C(F)(F)F [GSK260205] | 0 | 7 | 19 | 0 | 0 | 0 | 0 | 0 | 5 | 0 | 0 | 76 | 0 | 70 | 41 | 1 | 0 | 85 | 1 | 8
9 | CCn1cnc2c(NCc3ccccc3)ncnc21 [SKF-96418] | 0 | 16 | 0 | 0 | 0 | 0 | 27 | 0 | 17 | 0 | 15 | 25 | 0 | 0 | 0 | 0 | 1 | 0 | 2 | 0
10 | O=C1NC(=O)C(c2ccccc2Cl)=C1Nc1cccc(Cl)c1 [SB-342409] | 0 | 9 | 0 | 0 | 0 | 0 | 0 | 11 | 7 | 13 | 20 | 4 | 71 | 7 | 0 | 68 | 50 | 0 | 12 | 18
11 | Cc1cccc(Nc2nc(NCCN)ncc2C(N)=O)c1 [GSK1292139] | 0 | 14 | 97 | 91.1 | 83 | 15 | 66 | 9 | 28 | 40 | 0 | 0 | 0 | 0 | 0 | 18 | 17 | 89 | 0 | 0
12 | O=C(Nc1n[nH]c2nc(-c3cccc(O)c3)ccc12)C1CC1 [SB-711805] | 14 | 4 | 40 | 0 | 15 | 88 | 12 | 34 | 23 | 0 | 0 | 4 | 87 | 0 | 21 | 9 | 100 | 65 | 4 | 0
13 | O=C(O)C(F)(F)F.O=c1[nH]ccc2nc(N[C@@H]3CCNC3)nc(Nc3cc(Cl)cc(Cl)c3)c12 [GSK2188764] | 17 | 75 | 84 | 3 | 99.1 | 34 | 3 | 18 | 54 | 0 | 8 | 25 | 0 | 0 | 0 | 62 | 73 | 96.5 | 41 | 4
14 | O=C(O)C(F)(F)F.O=c1[nH]ccc2nc(N[C@@H]3CCNC3)nc(Nc3ccc4c(c3)S(=O)(=O)CC4)c12 [GSK2181306] | 20 | 84 | 87 | 10 | 99.3 | 90.3 | 60 | 94.9 | 68 | 0 | 0 | 0 | 0 | 0 | 0 | 94.6 | 98.5 | 98 | 31 | 3
15 | Cc1ccccc1CC(=O)N1CCc2cc(-c3cn(C)c4ncnc(N)c34)ccc21 [GSK2603346] | 0 | 13 | 0 | 0 | 6 | 0 | 0 | 0 | 5 | 0 | 45 | 0 | 3 | 87 | 48 | 0 | 0 | 0 | 0 | 27
16 | CN(C)c1ncnc2nc[nH]c12 [SKF-31736] | 0 | 5 | 0 | 0 | 0 | 0 | 26 | 3 | 34 | 0 | 0 | 0 | 0 | 5 | 0 | 0 | 0 | 0 | 0 | 0
